Test results: PubChem BioAssay (NCATS)
Records with an inconclusive call do not appear. A call without a number means that no potency is given here. The source made the active and inactive calls. Unless noted, calls come from the whole dose curve; as a rule, active = well fitted curve in the direction sought with a large enough effect; inconclusive = small, poorly fitted or top-dose-only effect, or another doubt; inactive = no such curve, though single readings can be large; an effect the other way counts as inactive or inconclusive.

Columns and labels:
[1] = Cell Viability - Jurkat (AID 426;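 active = dose-dependent loss of cell ATP signal giving a full or clear fitted curve, ranked by lower potency value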; note: potency is the fitted concentration of half-maximal effect); conditions: qHTS
In short: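 qHTS, 1536-well; Jurkat E6-1, 5000 cells/well, complete medium; cpd 40 hr, 37 °C; CellTiter-Glo 20 min RT; luminescence. AC50 by Hill fit.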

[2] = Cell Viability - HepG2 (AID 433; calls by dose curve;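 note: potency is the fitted concentration of half-maximal effect; potency for ATP loss meaning cytotoxicity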); conditions: qHTS
In short: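 ATP luminescence (CellTiter-Glo) after 40 h compound exposure, 37 °C, HepG2, 1500 cells/well, complete medium. Normalized: DMSO = basal, 100 uM tamoxifen = 100% inhibition. AC50 via standard Hill equation.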

[3] = Cell Viability - NIH 3T3 (AID 541); conditions: NIH 3T3 cell viability, qHTS; activity change, negative = cytotoxicity: at 92.2 µM (top of the series); note: nearly all actives have a fitted effect of over 25% in size; note: potency is the fitted concentration of half-maximal effect
In short: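 Luminescent ATP signal (CellTiter-Glo) served as the viability read-out after NIH 3T3 cells were exposed to compounds over a concentration range for 40 hr at 37 °C. Hill-equation modelling of concentration-response data gave AC50.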

[4] = Cell Viability - H-4-II-E (AID 543); conditions: H-4-II-E rat hepatoma viability; series mostly up to 92.2 µM; note: nearly all actives have a fitted effect of over 35% in size; note: potency is the fitted concentration of half-maximal effect
In short: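 Luminescent ATP signal (CellTiter-Glo) served as the viability read-out, with cytotoxicity seen as a concentration-dependent ATP drop. Cells were treated for 40 hours in complete medium. AC50 values derive from Hill-equation modelling.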

[5] = Cell Viability - LYMP2-022 (AID 987); conditions: LYMP2-022 lymphoblastoid cell viability; series mostly up to 92.2 µM; note: nearly all actives have a fitted effect of over 55% in size; note: potency is the fitted concentration of half-maximal effect
In short: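 qHTS: human lymphoblastoid cells 2500/well; 5 hr 37 C; cpd added; 24 hr 37 C; CellTiter-Glo, 30 min RT; luminescence. AC50 via Hill fit; tetraoctylammonium bromide positive ctrl.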

[6] = Cell Viability - LYMP2-024 (AID 988); conditions: LYMP2-024 lymphoblastoid cell viability; series mostly up to 92.2 µM; note: nearly all actives have a fitted effect of over 60% in size; note: potency is the fitted concentration of half-maximal effect
In short: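 Steps: seed 2500 cells/well, 5 hr 37 C; add compound, 24 hr 37 C; add CellTiter-Glo, 30 min room temperature; read luminescence. AC50 derived by Hill modelling of concentration-dependent ATP loss.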

[7] = target: Estrogen receptor (Homo sapiens) (UniProt P03372); assay: qHTS assay for small molecule antagonists of estrogen receptor alpha signaling (AID 588513; active = well fitted curve in the direction sought with a large enough effect in the signal ratio, with a control signal flat, not every such curve was filed as active; the % refers to the signal ratio); conditions: ER-alpha-UAS-bla HEK293, beta-lactamase ratio, antagonist mode; series mostly up to 76.9 µM
In short: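 Beta-lactamase reporter, antagonist mode, HEK 293 GripTite cells; 0.5nM E2 stimulus, 18 h, 37 C; CCF4 dye 2 h RT; fluorescence. IC50 and efficacy from Hill fits, normalized to E2 and DMSO.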

[8] = target: Estrogen receptor (Homo sapiens) (UniProt P03372); assay: qHTS assay for small molecule agonists of estrogen receptor alpha signaling (AID 588514; calls by dose curve; note: nearly all actives have a fitted effect of over 70% in size); conditions: ER-alpha-UAS-bla HEK293, beta-lactamase ratio, 18 h; series mostly up to 76.8 µM
In short: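 Cells were plated at 5000/well, incubated 4 hrs at 37 C, dosed with compound titration series, incubated 18 hrs at 37 C, loaded with CCF4 dye for 2 hrs at RT, then fluorescence was read.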

[9] = target: Bile acid receptor (Homo sapiens) (UniProt Q96RI1); assay: qHTS assay for small molecule agonists of farnesoid X receptor signaling (AID 588527; calls by dose curve); conditions: HEK293T FXR-UAS-bla, beta-lactamase ratio, 16 h; stronger effect = higher value
In short: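 Quantitative HTS used FXR-UAS-bla HEK293T cells with 16 h compound incubation at 37 C. EC50 values came from concentration-response curves normalized to chenodeoxycholic acid.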

[10] = qHTS assay for small molecule antagonists of peroxisome proliferator-activated receptor delta signaling (AID 588535; active = well fitted inhibition curve with a large enough effect in the signal ratio, with a control signal flat, not every such curve was filed as active; the % refers to the signal ratio;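 for max response: cells co-treated with a PPAR-delta agonist as stimulator during compound exposure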); conditions: HEK293T PPARd-UAS-bla, beta-lactamase FRET ratio, 18 h; 460 nm channel
In short: (§1)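 HEK293T PPAR-delta-UAS-bla cells, 4000/well, 2% charcoal/dextran FBS; 5 h 37 C; cpd titration; 18 h 37 C; CCF4 2 h RT; FI 460/530 nm; Hill fit → IC50, efficacy.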

[11] = target: Peroxisome proliferator-activated receptor delta (Homo sapiens) (UniProt Q03181); assay: as above; conditions: HEK293T PPARd-UAS-bla, beta-lactamase FRET ratio, 18 h; series mostly up to 76.7 µM
In short: as §1

[12] = target: Peroxisome proliferator-activated receptor gamma (Homo sapiens) (UniProt P37231); assay: qHTS assay for small molecule agonists of peroxisome proliferator-activated receptor gamma signaling (AID 588536; active = well fitted curve in the direction sought with a large enough effect in the signal ratio, with a control signal flat, not every such curve was filed as active; the % refers to the signal ratio); conditions: HEK293 PPARg-UAS-bla, beta-lactamase ratio, 16 h, percent of rosiglitazone response, DMSO as zero; series mostly up to 76.7 µM
In short: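 HEK293 UAS-bla reporter line, 1% charcoal/dextran FBS; titration, 16 h, 37 C; CCF4 loading 2 h RT; fluorescence 460/530 nm. Normalized to rosiglitazone 2 uM = 100%, DMSO = 0%.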

[13] = target: Thyroid hormone receptor beta (Homo sapiens) (UniProt P10828); assay: qHTS assay for small molecule agonists of thyroid hormone receptor beta signaling (AID 588545; calls by dose curve); conditions: TR-UAS-bla GripTite HEK 293, beta-lactamase ratio, agonist mode, 18 h; series mostly up to 76.7 µM
In short: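 Cells (2500/well) were seeded, incubated 4 hrs at 37 C, dosed with a compound series, incubated 18 hrs, loaded with CCF4 dye for 2 hrs at RT, then read for fluorescence. Data were scaled between DMSO (0%) and 10 nM T3 (100%).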

[14] = qHTS assay for small molecule activators of the p53 signaling pathway (AID 651743; active = well fitted activation curve with a large enough effect in the signal ratio, not every such curve was filed as active; the % refers to the signal ratio); conditions: HCT-116 p53RE-bla, beta-lactamase FRET ratio, 16 h; activation: stronger effect = higher value
In short: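 Read-out is fluorescence intensity from the LiveBLAzer B/G FRET substrate, added for 2 hours at room temperature after HCT-116 p53RE-bla cells had been incubated with compounds for 16 hours at 37 C.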

[15] = qHTS assay for small molecule agonists of the antioxidant response element (ARE) signaling pathway measured by Nrf2-dependant transcriptional activity (AID 720636; active = well fitted curve in the direction sought with a large enough effect in the repeat runs; an effect the other way counts as inactive or inconclusive); conditions: ARE-luc HepG2, Nrf2 luciferase reporter, 16 h; series mostly up to 92.4 µM
In short: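 ARE-luc HepG2 cells carrying an Nrf2-responsive luciferase reporter, in medium with 1% dialyzed FBS, exposed to compound for 16 hr at 37 C, 5% CO2. Luminescence read 30 min after ONE-Glo addition.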

[16] = target: Glucocorticoid receptor (Homo sapiens) (UniProt P04150); assay: qHTS assay for small molecule antagonists of glucocorticoid receptor signaling (AID 588533; active = well fitted inhibition curve with a large enough effect in the signal ratio, with a control signal flat, not every such curve was filed as active; the % refers to the signal ratio;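 note: cells stimulated with 2 nM dexamethasone as agonist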); conditions: HeLa MMTV-bla, GRE beta-lactamase ratio, antagonist mode, 18 h; series mostly up to 76.8 µM
In short: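 Antagonist-mode qHTS: compound titrations added to GRE-bla HeLa cells, then dexamethasone 2 nM final; 18 h, 37 C. CCF4 FRET fluorescence normalized to dexamethasone and DMSO; IC50 from Hill fit.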

[17] = qHTS assay for environmental chemicals that activate the Aryl hydrocarbon Receptor (AhR) signaling pathway (AID 651777); conditions: 1A2-DRE human hepatoma cells, luciferase, 24 h; activation: stronger effect = higher value; note: nearly all actives have a fitted effect of over 15% in size
In short: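 Human hepatoma 1A2-DRE cells stably carrying a DRE/CYP1A2 promoter–luciferase reporter, 1,200 cells/well, exposed to compound 24 hr at 37 C. Luciferase read by One-Glo luminescence after 30 min at room temperature; increased signal marks AhR activation.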

[18] = target: Vitamin D3 receptor (Homo sapiens) (UniProt P11473); assay: qHTS assay for small molecule agonists of vitamin D receptor signaling (AID 588543; calls by dose curve); conditions: HEK293T VDR-UAS-bla, beta-lactamase ratio, 16 h; series mostly up to 76.8 µM
In short: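 β-lactamase reporter, VDR-UAS-bla HEK293T, agonist mode. Cells plated 5 h at 37 °C, compound titration 16 h at 37 °C, CCF4 dye 2 h RT, ratio 460/530 nm. Hill fit → EC50, efficacy vs 50 nM 1α,25-(OH)2D3.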

[19] = Cell Viability - MRC5 (AID 434; calls by dose curve;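 note: potency is the fitted concentration of half-maximal effect; potency reflects cytotoxicity seen as loss of intracellular ATP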); conditions: MRC5 lung fibroblast viability, qHTS
In short: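 qHTS cytotoxicity in human lung fibroblast MRC5 cells; 40 hr treatment, 37 °C; cellular ATP by luciferase luminescence; DMSO = 0%, 100 uM tamoxifen = 100% inhibition; Hill-fit AC50.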

[20] = target: Glucocorticoid receptor (Homo sapiens) (UniProt P04150); assay: qHTS assay for small molecule agonists of glucocorticoid receptor signaling (AID 588532; active = well fitted curve in the direction sought with a large enough effect in the signal ratio, with a control signal flat; the % refers to the signal ratio); conditions: HeLa MMTV-bla, beta-lactamase ratio, agonist, 18 h; stronger effect = higher value; percent of dexamethasone control, DMSO zero
In short: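 Using MMTV-bla HeLa cells in medium with 1% stripped FBS and 25 mM HEPES, compounds were titrated and incubated overnight-length (18 h). Beta-lactamase cleavage of CCF4 was quantified by dual-emission fluorescence.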

Peroxisome proliferator-activated receptor delta (Homo sapiens), sequence (Q03181 whole entry, looked up): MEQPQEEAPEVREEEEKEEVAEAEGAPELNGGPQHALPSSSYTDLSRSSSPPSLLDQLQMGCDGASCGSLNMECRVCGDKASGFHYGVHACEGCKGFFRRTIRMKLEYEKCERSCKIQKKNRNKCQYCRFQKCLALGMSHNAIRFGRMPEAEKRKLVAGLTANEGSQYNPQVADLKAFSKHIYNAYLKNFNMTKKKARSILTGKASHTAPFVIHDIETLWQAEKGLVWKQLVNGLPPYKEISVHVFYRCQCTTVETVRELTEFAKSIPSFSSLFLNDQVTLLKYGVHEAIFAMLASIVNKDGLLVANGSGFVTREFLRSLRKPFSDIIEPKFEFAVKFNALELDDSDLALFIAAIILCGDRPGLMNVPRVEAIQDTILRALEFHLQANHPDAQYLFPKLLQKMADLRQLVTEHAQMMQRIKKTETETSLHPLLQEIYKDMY
Vitamin D3 receptor (Homo sapiens), sequence (P11473 whole entry, looked up): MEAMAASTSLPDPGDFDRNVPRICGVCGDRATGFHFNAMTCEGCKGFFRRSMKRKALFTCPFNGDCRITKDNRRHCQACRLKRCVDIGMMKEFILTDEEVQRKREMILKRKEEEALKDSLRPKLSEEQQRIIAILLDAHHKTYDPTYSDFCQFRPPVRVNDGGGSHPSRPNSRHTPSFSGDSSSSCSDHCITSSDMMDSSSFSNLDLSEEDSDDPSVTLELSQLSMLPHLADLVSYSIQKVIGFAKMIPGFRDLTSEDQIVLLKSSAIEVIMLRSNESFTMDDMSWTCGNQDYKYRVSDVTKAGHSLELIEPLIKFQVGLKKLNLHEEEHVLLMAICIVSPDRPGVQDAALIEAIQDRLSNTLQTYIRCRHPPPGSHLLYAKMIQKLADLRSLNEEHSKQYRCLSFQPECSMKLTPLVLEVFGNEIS
Glucocorticoid receptor (Homo sapiens), sequence (P04150 whole entry, looked up): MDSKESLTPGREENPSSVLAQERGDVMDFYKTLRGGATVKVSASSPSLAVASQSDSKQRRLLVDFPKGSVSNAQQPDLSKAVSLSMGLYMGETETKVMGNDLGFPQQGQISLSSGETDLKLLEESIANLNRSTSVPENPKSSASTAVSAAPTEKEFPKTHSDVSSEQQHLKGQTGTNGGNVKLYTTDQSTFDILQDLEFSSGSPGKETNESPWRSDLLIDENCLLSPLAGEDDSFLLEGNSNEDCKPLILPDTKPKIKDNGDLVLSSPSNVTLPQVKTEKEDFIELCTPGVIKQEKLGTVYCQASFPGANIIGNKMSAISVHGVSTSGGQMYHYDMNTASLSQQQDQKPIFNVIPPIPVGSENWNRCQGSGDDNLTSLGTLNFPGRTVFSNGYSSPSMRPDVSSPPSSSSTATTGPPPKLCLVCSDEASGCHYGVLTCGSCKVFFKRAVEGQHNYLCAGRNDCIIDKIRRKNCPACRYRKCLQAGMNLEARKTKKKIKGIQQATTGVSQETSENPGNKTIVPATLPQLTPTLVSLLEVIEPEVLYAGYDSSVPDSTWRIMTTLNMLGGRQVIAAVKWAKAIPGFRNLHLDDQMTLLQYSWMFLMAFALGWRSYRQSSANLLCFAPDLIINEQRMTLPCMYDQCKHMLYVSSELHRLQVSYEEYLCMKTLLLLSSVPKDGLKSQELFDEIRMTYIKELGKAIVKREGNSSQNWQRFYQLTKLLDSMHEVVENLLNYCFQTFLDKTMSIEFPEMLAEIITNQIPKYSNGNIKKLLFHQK
Peroxisome proliferator-activated receptor gamma (Homo sapiens), sequence (P37231 whole entry, looked up): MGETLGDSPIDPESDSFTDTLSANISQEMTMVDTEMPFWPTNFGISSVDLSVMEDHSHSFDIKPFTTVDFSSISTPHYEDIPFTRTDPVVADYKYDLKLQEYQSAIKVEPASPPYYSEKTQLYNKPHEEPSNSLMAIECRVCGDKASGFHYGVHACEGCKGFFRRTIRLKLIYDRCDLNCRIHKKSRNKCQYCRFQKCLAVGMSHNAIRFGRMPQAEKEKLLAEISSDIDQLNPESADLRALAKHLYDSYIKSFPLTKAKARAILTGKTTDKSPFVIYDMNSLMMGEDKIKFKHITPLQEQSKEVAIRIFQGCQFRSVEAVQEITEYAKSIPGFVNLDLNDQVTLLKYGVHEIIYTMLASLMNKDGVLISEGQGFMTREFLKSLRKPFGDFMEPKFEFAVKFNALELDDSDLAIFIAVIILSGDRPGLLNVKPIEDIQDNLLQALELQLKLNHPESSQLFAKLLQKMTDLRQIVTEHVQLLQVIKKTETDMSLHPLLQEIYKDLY
Thyroid hormone receptor beta (Homo sapiens), sequence (P10828 whole entry, looked up): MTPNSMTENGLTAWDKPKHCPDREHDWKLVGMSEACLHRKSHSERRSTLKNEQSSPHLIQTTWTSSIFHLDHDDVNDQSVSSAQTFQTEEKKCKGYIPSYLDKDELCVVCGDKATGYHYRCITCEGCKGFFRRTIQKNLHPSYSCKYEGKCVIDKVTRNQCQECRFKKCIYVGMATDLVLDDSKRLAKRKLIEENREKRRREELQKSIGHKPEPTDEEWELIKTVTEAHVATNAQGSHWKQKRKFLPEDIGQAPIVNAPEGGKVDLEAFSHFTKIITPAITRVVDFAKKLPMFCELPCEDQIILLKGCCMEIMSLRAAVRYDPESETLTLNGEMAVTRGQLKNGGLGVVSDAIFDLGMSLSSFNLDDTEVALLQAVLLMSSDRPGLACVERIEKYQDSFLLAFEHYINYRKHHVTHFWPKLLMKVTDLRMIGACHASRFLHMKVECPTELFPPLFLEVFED
Estrogen receptor (Homo sapiens), sequence (P03372 whole entry, looked up): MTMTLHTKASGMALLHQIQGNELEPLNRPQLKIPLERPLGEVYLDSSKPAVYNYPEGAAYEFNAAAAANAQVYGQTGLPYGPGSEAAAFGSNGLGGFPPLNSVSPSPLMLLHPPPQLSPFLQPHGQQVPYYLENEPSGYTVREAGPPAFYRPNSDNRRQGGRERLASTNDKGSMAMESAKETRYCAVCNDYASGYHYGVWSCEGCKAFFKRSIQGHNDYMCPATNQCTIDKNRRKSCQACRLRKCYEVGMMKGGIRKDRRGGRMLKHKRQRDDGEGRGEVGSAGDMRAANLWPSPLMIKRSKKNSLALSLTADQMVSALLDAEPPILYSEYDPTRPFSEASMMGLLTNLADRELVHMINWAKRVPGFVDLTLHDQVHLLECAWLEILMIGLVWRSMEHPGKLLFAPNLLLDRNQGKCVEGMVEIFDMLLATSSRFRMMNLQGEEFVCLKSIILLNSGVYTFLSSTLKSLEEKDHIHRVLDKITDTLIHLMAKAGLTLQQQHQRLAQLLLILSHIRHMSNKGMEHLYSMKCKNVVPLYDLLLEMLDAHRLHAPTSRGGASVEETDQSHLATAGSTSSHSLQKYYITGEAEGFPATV
Bile acid receptor (Homo sapiens), sequence (Q96RI1 whole entry, looked up): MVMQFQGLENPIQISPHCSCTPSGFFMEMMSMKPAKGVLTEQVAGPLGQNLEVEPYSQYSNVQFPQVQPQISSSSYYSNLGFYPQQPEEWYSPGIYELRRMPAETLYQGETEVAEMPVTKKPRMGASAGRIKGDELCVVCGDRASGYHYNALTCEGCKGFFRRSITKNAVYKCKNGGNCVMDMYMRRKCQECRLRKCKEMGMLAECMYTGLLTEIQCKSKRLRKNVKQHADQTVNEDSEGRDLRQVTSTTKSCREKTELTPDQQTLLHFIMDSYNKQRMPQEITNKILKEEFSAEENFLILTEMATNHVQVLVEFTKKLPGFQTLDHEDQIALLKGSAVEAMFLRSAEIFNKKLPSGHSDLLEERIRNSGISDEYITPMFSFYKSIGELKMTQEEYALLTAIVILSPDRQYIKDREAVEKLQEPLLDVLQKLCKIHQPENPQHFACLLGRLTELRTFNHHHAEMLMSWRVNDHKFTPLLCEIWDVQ

With `CCCCOC(C)=O` the Potency [1] was > 92 µM (inactive), the Potency [2] was > 92 µM (inactive) and the Potency [3] was “inactive”. The Potency [4] was “inactive”, the Potency [5] was “inactive” and the Potency [6] was “inactive”. For the same compound, the Potency [7] was “inactive”, the Potency [8] was “inactive” and the activation [9] was 1.21% (inactive). The max response [10] was 21.2%, the outcome [11] was “inactive” and the outcome [12] was “inactive”. For the same compound, the Potency [13] was “inactive”, the activation [14] was -4.75% (inactive) and the Potency [15] was “inactive”.

For `CC(C#N)CCC#N` (stereo not drawn), the Potency [1] was > 92 µM (inactive), the Potency [2] was > 92 µM (inactive) and the Potency [3] was “inactive”. The Potency [4] was “inactive”, the Potency [5] was “inactive” and the Potency [6] was “inactive”. The Potency [7] was “inactive”, the Potency [8] was “inactive” and the outcome [16] was “inactive”. For the same compound, the max response [10] was 27.1%, the outcome [11] was “inactive” and the outcome [12] was “inactive”. For the same compound, the Potency [13] was “inactive”, the activation [14] was -0.507% (inactive) and the activation [17] was -0.458% (inactive). For the same compound, the Potency [15] was “inactive”.

With `ClCC(Cl)CCl` the Potency [1] was > 92 µM (inactive), the Potency [2] was > 92 µM (inactive) and the Potency [4] was “inactive”. For the same compound, the Potency [5] was “inactive”, the outcome [16] was “inactive” and the max response [10] was 17.7%. The outcome [11] was “inactive”, the outcome [18] was “inactive” and the Potency [13] was “inactive”. For the same compound, the Potency [15] was “inactive”.

With `Nc1ccccc1-c1ccccc1` the Potency [1] was > 92 µM (inactive), the Potency [19] was > 92 µM (inactive) and the Potency [4] was “inactive”. The Potency [6] was “inactive”, the Potency [7] was “inactive” and the activation [20] was -2.58% (inactive). The outcome [16] was “inactive”, the outcome [12] was “inactive” and the outcome [18] was “inactive”. The Potency [13] was “inactive” and the activation [17] was -0.114% (inactive).

For `CCCCC(=O)Cl`, the Potency [1] was > 92 µM (inactive), the Potency [2] was > 92 µM (inactive) and the Potency [3] was “inactive”. The Potency [4] was “inactive”, the Potency [5] was “inactive” and the Potency [6] was “inactive”. For the same compound, the activation [9] was 3.38% (inactive), the outcome [16] was “inactive” and the max response [10] was 20%. The outcome [11] was “inactive”, the outcome [18] was “inactive” and the Potency [13] was “inactive”. The activation [14] was 1.32% (inactive) and the Potency [15] was “inactive”.

With `CCCCCCCCCCCOC(=O)c1ccccc1C(=O)OCCCCCCCCCCC` the Potency [1] was > 92 µM (inactive), the Potency [19] was > 92 µM (inactive) and the Potency [3] was “inactive”. The Potency [4] was “inactive”, the Potency [5] was “inactive” and the Potency [7] was “inactive”. The Potency [8] was “inactive”, the activation [20] was 3.4% (inactive) and the outcome [16] was “inactive”. The max response [10] was -38.8%, the outcome [11] was “inactive” and the outcome [12] was “inactive”. The outcome [18] was “inactive”, the Potency [13] was “inactive” and the activation [14] was 2.34% (inactive). The activation [17] was -2.18% (inactive).

With `Nc1ccc(Cc2ccc(N)c(Cl)c2)cc1Cl` the Potency [19] was > 92 µM (inactive), the Potency [3] was “inactive” and the Potency [5] was “inactive”. The activation [20] was -1.55% (inactive), the outcome [12] was “inactive” and the outcome [18] was “inactive”. For the same compound, the activation [14] was -1.58% (inactive) and the activation [17] was 3.75% (inactive).

For `O=[N+]([O-])/C=C/c1ccccc1`, the Potency [1] was 9.79 µM (active), the Potency [3] was 15.8 µM (active) and the Potency [4] was 5.01 µM (active). The Potency [5] was 39.8 µM (active), the Potency [6] was 39.8 µM (active) and the activation [9] was 2.07% (inactive). The outcome [16] was “inactive”, the max response [10] was 20.9% and the outcome [11] was “inactive”. For the same compound, the outcome [12] was “inactive”, the outcome [18] was “inactive” and the activation [14] was 10.5% (inactive). The Potency [15] was “inactive”.
